Measurements as given in PubChem BioAssay (NCATS).
Records with an inconclusive call do not appear. Activity calls are given as the source filed them. Unless noted, calls follow the shape of the dose curve; as a rule, active = well fitted curve in the direction sought with a large enough effect; inconclusive = small, poorly fitted or top-dose-only effect, or another doubt; inactive = no such curve, though single readings can be large; an effect the other way counts as inactive or inconclusive.

Experiments:
[1] = AP1 Signaling Pathway (AID 357; active = well fitted curve in either direction with a large enough effect, not every such curve was filed as active; also: % is scaled to controls: 0 for no effect and ±100 for the full control effect)
How it was run: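 ME-180 cells with beta-lactamase reporter under AP-1 response element, stimulated with EC50 EGF; compounds tested in titration series, 5 h at 37 °C. CCF4 substrate added 2.5 h at room temperature; 460/530 nm emission ratio gave %activity and AC50.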

[2] = NFAT Signaling Pathway (AID 444; active = well fitted curve in either direction with a large enough effect, not every such curve was filed as active;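 also: carbachol stimulus at about its EC50 of 1 µM final; % is scaled to controls: 0 for no effect and ±100 for the full control effect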); conditions: Jurkat NFAT-bla M1, carbachol, beta-lactamase ratio, 5 h; at 17.2 µM (top of the series) unless noted
How it was run: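 Jurkat cells with NFAT-driven β-lactamase reporter and co-expressed M1 receptor, stimulated with carbachol (final 1 uM, ~EC50), compound titration, 5 h at 37 °C. CCF4 loaded 1 h at RT; 460/530 nm ratio gave %activity and AC50.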

[3] = Stat Signaling Pathway (AID 446; active = well fitted curve in either direction with a large enough effect, not every such curve was filed as active;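 also: ME-180 cervical cancer cells given 40 pM IL-6 alongside compound; SIE-controlled beta-lactamase reporter measured as 460/530 nm FRET emission ratio; % is scaled to controls: 0 for no effect and ±100 for the full control effect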)
How it was run: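 FRET read-out (405 nm excitation, 460/530 nm emission) of a beta-lactamase reporter under a STAT-inducible element in ME-180 cervical carcinoma cells. Cells with compound receive 40 pM IL-6 for 5 h. Values are normalised to AC90 stimulation and AC90 JAK-inhibitor controls.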

[4] = biological target: Glucocorticoid receptor (Homo sapiens) (UniProt P04150); assay: GR-EFC Redistribution (AID 451; calls by dose curve; also: potency is read from the fitted curve at half-maximal effect); conditions: CHO-K1 GR-EFC translocation, beta-gal luminescence, 2 h
Chain of Glucocorticoid receptor (Homo sapiens) (P04150 whole entry, looked up, the tested form may be a part): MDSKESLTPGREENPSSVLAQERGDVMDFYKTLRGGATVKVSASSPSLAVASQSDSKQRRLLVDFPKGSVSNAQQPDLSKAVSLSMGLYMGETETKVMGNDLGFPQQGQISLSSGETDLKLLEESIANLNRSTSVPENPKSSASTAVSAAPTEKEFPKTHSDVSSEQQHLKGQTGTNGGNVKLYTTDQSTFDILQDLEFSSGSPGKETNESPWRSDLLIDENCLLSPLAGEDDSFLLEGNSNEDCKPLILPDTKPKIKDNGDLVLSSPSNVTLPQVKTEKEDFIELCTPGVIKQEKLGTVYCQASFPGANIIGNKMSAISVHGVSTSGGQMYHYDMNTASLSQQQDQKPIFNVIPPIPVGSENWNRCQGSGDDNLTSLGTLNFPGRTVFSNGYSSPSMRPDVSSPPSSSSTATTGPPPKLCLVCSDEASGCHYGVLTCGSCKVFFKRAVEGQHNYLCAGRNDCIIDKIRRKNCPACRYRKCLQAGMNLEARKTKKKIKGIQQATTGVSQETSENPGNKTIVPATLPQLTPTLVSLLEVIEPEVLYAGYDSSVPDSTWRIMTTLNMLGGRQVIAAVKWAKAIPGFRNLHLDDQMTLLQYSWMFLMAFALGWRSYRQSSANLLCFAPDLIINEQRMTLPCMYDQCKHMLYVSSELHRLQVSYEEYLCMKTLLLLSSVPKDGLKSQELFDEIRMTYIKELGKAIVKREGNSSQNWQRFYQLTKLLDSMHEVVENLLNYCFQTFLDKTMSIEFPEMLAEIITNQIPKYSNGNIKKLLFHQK
How it was run: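 CHO-K1 cells expressing nuclear EA and GR-ED fragments of b-gal; compounds titrated up to 46 uM final, 2 h at 37 C. GR nuclear translocation read as complemented b-gal luminescence after 1 h RT detection.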

[5] = biological target: Mitogen-activated protein kinase 10 (Mus musculus) (UniProt Q61831); assay: JNK3 AlphaScreen Assay (AID 530; active = well fitted curve in either direction with a large enough effect, not every such curve was filed as active;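 also: kinase came from lysate of stimulated human HepG2 cells; signal reports phosphorylation of biotinylated GST-cJun 1-79 at Ser73 with 10 µM ATP; % is scaled to controls: 0 for no effect and ±100 for the full control effect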)
How it was run: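 Activity was read by AlphaScreen after JNK3-containing HepG2 lysate (cytokine pre-activated) phosphorylated biotinylated GST-cJun with 10 uM ATP at room temperature. Phospho-Ser73 cJun antibody with Protein-A acceptor beads provided detection.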

[6] = biological target: 3',5'-cyclic-AMP phosphodiesterase 4B (Homo sapiens) (UniProt Q07343); assay: qHTS Assay for Inhibitors of PDE-IV (AID 607; active = well fitted activation curve with a large enough effect in the main read-out, with a control signal flat, not every such curve was filed as active; also: % of control where 0% means no effect)
Chain of 3',5'-cyclic-AMP phosphodiesterase 4B (Homo sapiens) (Q07343 whole entry, looked up): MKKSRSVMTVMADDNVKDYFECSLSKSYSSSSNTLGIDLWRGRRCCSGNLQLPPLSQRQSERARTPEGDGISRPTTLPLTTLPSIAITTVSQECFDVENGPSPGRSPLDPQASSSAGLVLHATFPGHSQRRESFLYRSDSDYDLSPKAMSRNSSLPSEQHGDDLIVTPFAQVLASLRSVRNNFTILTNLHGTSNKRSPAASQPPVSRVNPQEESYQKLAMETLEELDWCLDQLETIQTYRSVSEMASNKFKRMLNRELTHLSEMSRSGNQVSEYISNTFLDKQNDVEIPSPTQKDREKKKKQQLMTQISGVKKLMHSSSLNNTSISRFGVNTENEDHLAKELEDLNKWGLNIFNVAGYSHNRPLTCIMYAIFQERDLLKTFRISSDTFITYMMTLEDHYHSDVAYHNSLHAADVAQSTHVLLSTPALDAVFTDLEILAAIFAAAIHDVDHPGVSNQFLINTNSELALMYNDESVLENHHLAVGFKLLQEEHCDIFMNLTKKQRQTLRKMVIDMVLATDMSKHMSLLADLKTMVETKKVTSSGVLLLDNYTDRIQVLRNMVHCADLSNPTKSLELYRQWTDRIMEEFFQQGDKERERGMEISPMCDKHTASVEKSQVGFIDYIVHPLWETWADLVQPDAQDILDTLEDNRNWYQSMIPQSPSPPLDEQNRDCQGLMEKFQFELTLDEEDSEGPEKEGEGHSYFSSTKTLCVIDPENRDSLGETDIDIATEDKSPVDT
How it was run: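 Cell-based read-out of cAMP via a modified cyclic nucleotide-gated channel and membrane potential dye (535/590 nm) in HEK293 cells expressing PDE4 endogenously. Compounds tested up to 22.9 uM final; 100 uM RO 20-1724 reference.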

[7] = qHTS Assay for Lipid Storage Modulators (AID 1519; calls by dose curve); conditions: Drosophila S3 cells, BODIPY lipid droplet/cell ratio, laser cytometry, cells loaded with oleic acid; for activity change, negative = inhibition: at 25.7 µM (top of the series)
How it was run: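 Cells seeded at 5,000 per well were treated with compounds over a concentration series and loaded with oleic acid (400 uM, as added). Lipid droplet fluorescence (488 nm excitation, 500-530 nm channel) was read by laser-scanning cytometry and normalized to 20 uM Triacsin C.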

[8] = biological target: Ubiquitin carboxyl-terminal hydrolase 1 (Homo sapiens) (UniProt O94782); assay: Inhibitors of USP1/UAF1: Pilot qHTS (AID 504865);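 also: rhodamine fluorescence freed from ubiquitin-rhodamine substrate followed over time; top concentration of the series differs between compounds; % is scaled to controls: 0 for no effect and ±100 for the full control effect; nearly all actives have a fitted effect of over 35% in size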
Chain of Ubiquitin carboxyl-terminal hydrolase 1 (Homo sapiens) (O94782 whole entry, looked up): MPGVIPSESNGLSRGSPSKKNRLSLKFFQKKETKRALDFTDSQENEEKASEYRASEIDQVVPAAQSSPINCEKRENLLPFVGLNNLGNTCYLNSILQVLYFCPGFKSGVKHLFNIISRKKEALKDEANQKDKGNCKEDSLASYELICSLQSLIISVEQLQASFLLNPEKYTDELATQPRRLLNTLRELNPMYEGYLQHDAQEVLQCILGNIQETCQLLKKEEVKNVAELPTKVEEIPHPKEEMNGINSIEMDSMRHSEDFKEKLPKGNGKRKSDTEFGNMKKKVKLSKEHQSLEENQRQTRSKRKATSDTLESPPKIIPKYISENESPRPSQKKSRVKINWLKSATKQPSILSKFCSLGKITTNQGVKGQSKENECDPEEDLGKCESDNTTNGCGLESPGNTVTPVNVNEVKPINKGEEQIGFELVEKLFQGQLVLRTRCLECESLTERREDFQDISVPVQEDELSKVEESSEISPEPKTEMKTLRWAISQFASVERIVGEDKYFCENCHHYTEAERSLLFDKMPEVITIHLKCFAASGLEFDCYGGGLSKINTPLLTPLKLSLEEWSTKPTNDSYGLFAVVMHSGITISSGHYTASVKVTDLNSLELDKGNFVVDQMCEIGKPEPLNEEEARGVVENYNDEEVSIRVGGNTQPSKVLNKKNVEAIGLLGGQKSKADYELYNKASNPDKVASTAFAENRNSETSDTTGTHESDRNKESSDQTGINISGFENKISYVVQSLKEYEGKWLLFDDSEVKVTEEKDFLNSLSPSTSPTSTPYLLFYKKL
How it was run: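 Deubiquitinase activity followed as kinetic rhodamine fluorescence release from 150 nM Ub-Rho. 1 nM USP1/UAF1 with compound, after 15 min room-temperature preincubation, in HEPES pH 7.8 buffer containing TCEP, EDTA, BSA and Tween-20.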

[9] = biological target: Glucocorticoid receptor (Homo sapiens) (UniProt P04150); assay: GR-GFP Redistribution (AID 450;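 active = compounds whose dose series gives a full or clear partial fitted curve of increased nuclear translocation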; also: potency is read from the fitted curve at half-maximal effect); conditions: U2OS GR-GFP nuclear translocation, laser cytometry, 2 h
[10] = biological target: ATP-dependent 6-phosphofructokinase (Trypanosoma brucei brucei) (UniProt O15648); assay: qHTS Assay to Find Inhibitors of T. brucei phosphofructokinase: hit validation (AID 492961); also: % is scaled to controls: 0 for no effect and ±100 for the full control effect
Chain of ATP-dependent 6-phosphofructokinase (Trypanosoma brucei brucei) (O15648 whole entry, looked up): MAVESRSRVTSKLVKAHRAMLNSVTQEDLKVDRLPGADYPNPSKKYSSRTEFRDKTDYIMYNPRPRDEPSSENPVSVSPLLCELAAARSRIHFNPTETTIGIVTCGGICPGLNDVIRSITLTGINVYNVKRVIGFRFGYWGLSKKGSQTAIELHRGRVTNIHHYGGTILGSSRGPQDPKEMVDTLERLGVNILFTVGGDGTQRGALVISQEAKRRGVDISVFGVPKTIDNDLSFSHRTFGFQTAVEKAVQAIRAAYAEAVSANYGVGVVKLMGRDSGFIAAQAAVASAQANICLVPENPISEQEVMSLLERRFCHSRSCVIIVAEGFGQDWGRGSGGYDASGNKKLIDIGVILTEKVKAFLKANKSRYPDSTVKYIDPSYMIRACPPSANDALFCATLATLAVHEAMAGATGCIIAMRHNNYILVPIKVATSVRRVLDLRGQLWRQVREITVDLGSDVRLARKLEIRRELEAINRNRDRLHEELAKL
How it was run: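 Luminescence from ADP-Glo reports ADP generated as T. brucei PFK (1.25 nM) phosphorylates 0.5 mM fructose-6-phosphate using 0.1 mM ATP. Reactions ran 45 min at room temperature, pH 8.0.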

[11] = biological target: Luciferin 4-monooxygenase (Photinus pyralis) (UniProt P08659); assay: Biochemical firefly luciferase enzyme assay for NPC (AID 624030);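 also: purified P. pyralis luciferase at 10 nM with luciferin and ATP substrate; 0% = DMSO and -100% = full luciferase inhibition by PTC124 control; nearly all actives have a fitted effect of over 70% in size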
Chain of Luciferin 4-monooxygenase (Photinus pyralis) (P08659 whole entry, looked up): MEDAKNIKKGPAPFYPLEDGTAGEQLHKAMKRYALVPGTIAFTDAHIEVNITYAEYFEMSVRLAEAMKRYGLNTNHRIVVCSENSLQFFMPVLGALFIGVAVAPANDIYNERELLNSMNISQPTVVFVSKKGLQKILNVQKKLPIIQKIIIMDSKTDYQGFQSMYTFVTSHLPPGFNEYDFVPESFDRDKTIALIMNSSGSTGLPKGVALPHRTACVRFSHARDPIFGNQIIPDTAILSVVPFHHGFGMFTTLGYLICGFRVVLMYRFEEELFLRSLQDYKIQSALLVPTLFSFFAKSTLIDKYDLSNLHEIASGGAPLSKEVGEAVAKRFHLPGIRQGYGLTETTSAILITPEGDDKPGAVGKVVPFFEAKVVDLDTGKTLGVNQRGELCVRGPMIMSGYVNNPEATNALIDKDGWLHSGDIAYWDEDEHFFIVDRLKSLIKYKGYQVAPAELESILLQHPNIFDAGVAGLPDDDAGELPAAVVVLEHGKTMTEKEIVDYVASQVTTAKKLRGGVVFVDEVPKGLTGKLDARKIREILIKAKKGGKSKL
How it was run: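 Purified P. pyralis luciferase at 10 nM in 50 mM Tris Acetate (final), luminescence read within 5 minutes of enzyme addition to compounds. Activity normalised to PTC124 versus DMSO; concentration-response curves classed by r2, magnitude and activity.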

[12] = S16 Schwann cell PMP22 intronic element firefly luciferase assay (AID 624032); also: nearly all actives have a fitted effect of over 30% in size; also: potency is read from the fitted curve at half-maximal effect;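 as to activity change, negative = inhibition: plate controls were DMSO for no effect and PTC124 positive control mean for full effect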
How it was run: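 Rat S16 Schwann cells stably carrying firefly luciferase driven by a PMP22 intronic element, in 10% FBS, treated 24 h at 37 C. ONE-Glo luminescence normalized to PTC124 control and DMSO (0%); curves classed by r2, magnitude and activity.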

[13] = qHTS profiling for inhibitors of Plasmodium falciparum proliferation (AID 504749); also: nearly all actives have a fitted effect of over 60% in size; also: potency is read from the fitted curve at half-maximal effect;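 as to activity, negative = inhibition: 0% = DMSO vehicle and full inhibition = artemisinin control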; conditions: P. falciparum in erythrocytes, SYBR Green DNA, 72 h
How it was run: (§1)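 Each compound contacts P. falciparum-infected red blood cells for 72 h at 37 C; lysis buffer (Tris, EDTA, saponin, Triton X, SYBR Green I) is added and fluorescence measured next morning; values normalized to controls.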

[14] = test system: AS120; assay: as above; conditions: P. falciparum in erythrocytes, SYBR Green DNA, 72 h; series mostly up to 12.8 µM
How it was run: as §1

[15] = test system: C2A; assay: as above; conditions: P. falciparum in erythrocytes, SYBR Green DNA, 72 h; series mostly up to 12.8 µM
How it was run: as §1

[16] = test system: CP238; assay: as above; conditions: P. falciparum in erythrocytes, SYBR Green DNA, 72 h; series mostly up to 12.8 µM
How it was run: as §1

[17] = test system: CP250; assay: as above; conditions: P. falciparum in erythrocytes, SYBR Green DNA, 72 h; series mostly up to 12.8 µM
How it was run: as §1

[18] = test system: CP252; assay: as above; conditions: P. falciparum in erythrocytes, SYBR Green DNA, 72 h; series mostly up to 12.8 µM
How it was run: as §1

[19] = test system: HB3; assay: as above; conditions: P. falciparum in erythrocytes, SYBR Green DNA, 72 h; series mostly up to 12.8 µM
How it was run: as §1

[20] = test system: SC27B; assay: as above; conditions: P. falciparum in erythrocytes, SYBR Green DNA, 72 h; series mostly up to 12.8 µM
How it was run: as §1

[21] = measured here: cell count channel max response
[22] = measured here: lipid channel max response

O=c1cc(-c2ccc(O)cc2)oc2c([C@H]3O[C@@H](CO)[C@@H](O)[C@@H](O)[C@@H]3O)c(O)cc(O)c12
-1.3%: max response [7, 21]
inactive: outcome [1] | activity change, negative = inhibition [2] 2.91% | outcome [3] | Potency [4] > 20.6 µM | Potency [5] | outcome [6] | activity change, negative = inhibition [7] -1.45% | Potency [8]
1.02%: max response [7, 22]

Cc1cn([C@@H]2C[C@H](N=[N+]=N)[C@H](CO)O2)c(=O)[nH]c1=O
-18.3%: max response [7, 22]
-19.5%: max response [7, 21]
inactive: outcome [1] | activity change, negative = inhibition [2] -2.1% | outcome [3] | Potency [9] > 20.6 µM | Potency [4] > 20.6 µM | Potency [5] | outcome [6] | activity change, negative = inhibition [7] -0.533% | Potency [8]

CCCC(=O)Nc1ncnc2c1ncn2[C@@H]1O[C@H]2COP(=O)(O)O[C@@H]2[C@@H]1OC(=O)CCC
-2.67%: max response [7, 21]
inactive: outcome [1] | activity change, negative = inhibition [2] 16.7% | outcome [3] | Potency [9] > 20.6 µM | Potency [4] > 20.6 µM | Potency [5] | outcome [6] | activity change, negative = inhibition [7] -1.42% | Potency [8]
-4.54%: max response [7, 22]

CCCC(=O)Nc1ccc(OC[C@@H](O)CNC(C)C)c(C(C)=O)c1
-3.96%: max response [7, 22]
-0.4%: max response [7, 21]
inactive: outcome [1] | activity change, negative = inhibition [2] -10.7% | outcome [3] | Potency [9] > 20.6 µM | Potency [4] > 20.6 µM | Potency [5] | outcome [6] | activity change, negative = inhibition [7] -2.69% | outcome [10] | Potency [8] | Potency [11] | Potency [12]

O=C(N/N=C\c1ccc([N+](=O)[O-])o1)c1ccc(O)cc1
active: Potency [12] 3.46 µM | Potency ([13]; parasite line A) 1.41 µM | Potency ([13]; parasite line B) 2.82 µM | Potency [14] 2.82 µM | Potency [15] 3.16 µM | Potency [16] 3.16 µM | Potency [17] 3.16 µM | Potency [18] 3.16 µM | Potency [19] 3.55 µM | Potency [20] 3.55 µM
inactive: outcome [1] | activity change, negative = inhibition [2] 1.26% | outcome [3] | Potency [9] > 20.6 µM | Potency [4] > 20.6 µM | Potency [5] | outcome [6] | activity change, negative = inhibition [7] -1.38% | outcome [10] | Potency [11]
-11.6%: max response [7, 22]
-7.99%: max response [7, 21]

C[C@@H](C(=O)O)c1ccc(N2Cc3ccccc3C2=O)cc1
-8.47%: max response [7, 21]
inactive: outcome [1] | activity change, negative = inhibition [2] 11.8% | outcome [3] | Potency [9] > 20.6 µM | Potency [4] > 20.6 µM | Potency [5] | outcome [6] | activity change, negative = inhibition [7] -0.476% | Potency [8]
-10.4%: max response [7, 22]

CO[C@H]1[C@H](O[C@H]2O[C@@H](C)[C@@H](O[C@@H]3C[C@](C)(O)[C@H](O)[C@H](C)O3)[C@@H](N(C)C)[C@@H]2O)[C@@H](CC=O)C[C@@H](C)[C@@H](O[C@H]2CC[C@H](N(C)C)[C@H](C)O2)/C=C\C=C/C[C@@H](C)OC(=O)C[C@H]1O
-9.34%: max response [7, 21]
-16.8%: max response [7, 22]
inactive: outcome [1] | activity change, negative = inhibition [2] 7.86% | outcome [3] | Potency [9] > 20.6 µM | Potency [4] > 20.6 µM | Potency [5] | outcome [6] | activity change, negative = inhibition [7] -1.68% | outcome [10] | Potency [8] | Potency [11] | Potency [12] | activity, negative = inhibition ([13]; at 12.8 µM (top of the series), parasite line A) -18% | Potency [14] | Potency [15] | Potency [16] | Potency [17] | Potency [19] | Potency [20]
